Screening data (PubChem)
D2 ag-1 – Beta-Arrestin HTS for Positive Allosteric Modulators of the Human D2 Dopamine Receptor: Agonists | D(2) dopamine receptor (Homo sapiens), P14416 | DiscoveRx PathHunter D2 beta-arrestin, luminescence, 90 min; 100% = 57 uM dopamine signal | activation, % (no concentration beside the values) | 360,000 compounds, 0.084% hits | AID 624465, 2012; in the data active = activation above about 40%; inconclusive = between about 15% and that limit
Target sequence (P14416 whole entry, looked up): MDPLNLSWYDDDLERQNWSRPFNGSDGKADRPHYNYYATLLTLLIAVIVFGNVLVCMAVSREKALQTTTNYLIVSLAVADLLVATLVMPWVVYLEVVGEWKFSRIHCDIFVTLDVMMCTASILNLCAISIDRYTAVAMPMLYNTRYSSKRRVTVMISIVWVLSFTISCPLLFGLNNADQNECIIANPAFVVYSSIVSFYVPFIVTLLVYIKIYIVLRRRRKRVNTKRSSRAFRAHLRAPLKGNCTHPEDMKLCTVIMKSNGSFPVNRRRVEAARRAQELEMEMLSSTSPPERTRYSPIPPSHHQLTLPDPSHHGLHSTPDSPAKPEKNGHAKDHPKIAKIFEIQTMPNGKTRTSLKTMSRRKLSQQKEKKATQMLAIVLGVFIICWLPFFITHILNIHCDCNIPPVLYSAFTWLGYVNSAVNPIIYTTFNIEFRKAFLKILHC
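DiscoveRx PathHunter D2 beta-arrestin cells (2,100/well) attached overnight, then compound-stimulated 90 min at 37 C in HBSS/10 mM HEPES/0.1% Tween-20 buffer; beta-galactosidase complementation read by luminescence after 1 h at ambient temperature. Dopamine 57 uM final (EC100) as control.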
LDHA block – qHTS assay for inhibitors of human lactate dehydrogenase; 480,000 compounds, 0.15% hits; activity change, % (values are at about 110 or 230 µM); purified LDHA, NADH/diaphorase-resazurin fluorescence; active compounds read low; in the data active = activity change below about -30%; inconclusive = mostly about -25% to -30%
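Enzyme activity of human lactate dehydrogenase 5 (2 nM; 0.06 mM NADH, 0.2 mM pyruvate, 5 min, RT) is measured via a resazurin/diaphorase fluorescence readout of residual NADH.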
D2 antag – HTS Assay for Allosteric Antagonists of the Human D2 Dopamine Receptor: Primary Screen for Antagonists | inhibition, % at 10 µM | 340,000 compounds, 2% hits | D(2) dopamine receptor (Homo sapiens), P14416 | HEK293 TREx D2 cells, calcium flux, dopamine EC80; in the data active = inhibition above about 30%; inactive = below that, where a call was filed
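Inhibition of EC80 dopamine-driven calcium flux, recorded kinetically, defines activity here; cells are a tetracycline-induced HEK293 T-REx line expressing force-coupled D2.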
D2 ag-2 – HTS Assay for Allosteric Agonists of the Human D2 Dopamine Receptor: Primary Screen for Agonists. HEK293 T-REx D2 cells, calcium flux agonist mode. activation, % at 2 µM. 340,000 compounds, 0.53% hits;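 active = activation over 3 SD above normal in the single-dose calcium agonist read, cut at about 30% in these data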
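Tetracycline-induced HEK293 Trex cells with D2 receptor force-coupled to calcium signaling, plated overnight at 30 C and loaded with no-wash calcium dye. Calcium flux read kinetically for 180 s after compound addition; responses flag agonists.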
D2 PAM-1 – HTS Assay for Positive Allosteric Modulators of the Human D2 Dopamine Receptor: Primary Screen for Potentiators; 340,000 compounds, 0.34% hits; HEK293 T-REx D2, calcium flux, EC20 dopamine potentiation; D(2) dopamine receptor (Homo sapiens), P14416; potentiation, % at 10 µM;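 active = potentiation over 3 SD above the plate norm, cut at about 30% in these data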
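Primary screen. Calcium kinetics in induced HEK293 T-REx D2 cells: compound pre-addition 180 s, EC20 dopamine, 180 s more.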
D2 PAM-2 – Beta-Arrestin HTS for Positive Allosteric Modulators of the Human D2 Dopamine Receptor: Potentiators. potentiation, % (test concentration not listed). 360,000 compounds, 0.23% hits. AID 624464, 2012. DiscoveRx D2 beta-arrestin cells, luminescence, 90 min; 100% = 57 uM dopamine signal; in the data active = potentiation above about 50%; inconclusive = mostly about 30% to 49%
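PathHunter beta-arrestin assay in DiscoveRx D2 cells. Compounds were added with an EC20 of dopamine (50 nM final) for 90 min at 37 deg C. Luminescence was read 1 h after detection reagent, with 57 uM dopamine as the EC100 control.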
Large screens that a line does not name were inactive. Compounds with a hit are over-represented: about 2.1% of the library has one in this group of screens.

Cc1ccc(S(=O)(=O)N(CC(=O)N2CCOCC2)CC(=O)N2CCOCC2)cc1	D2 PAM-1 31
COc1cc(CNCc2cc(OC)c(OC)c(OC)c2)cc(OC)c1	D2 antag 30
C/C=C(\C)CN1CCN(c2cc(C)ccc2C)CC1	none
Cc1ccc(C(=O)NCCc2nnc3ccc(SCC(=O)Nc4ccccc4C)nn23)cc1	D2 antag 41
Cc1nc2ccccc2n2c(O)c(CC(=O)O)cc12	D2 PAM-2 79
CCC(CO)NC(=S)Nc1cccc(C)c1 (stereo not given)	none (no result: D2 ag-1, D2 antag, D2 ag-2, D2 PAM-1, D2 PAM-2)
Cc1ccccc1C(=O)N(Cc1nc(-c2ccc(Cl)cc2)no1)C(C)C	none (no result: D2 ag-1, D2 antag, D2 PAM-2)
O=C(O)c1n[nH]c2c1CCCC2	D2 antag 57
O=C(/C=C/c1ccco1)Nc1cc(Cl)ccc1C(=O)O	D2 antag 34
Cc1ccccc1S(=O)(=O)NC(=O)C1(C)CCN1C(=O)c1cccc2ccccc12 (stereo not given)	none (no result: D2 antag, D2 ag-2, D2 PAM-1)
Cc1cc(N2CCOCC2)n2nc(C)c(-c3ccc(Cl)cc3)c2n1	D2 antag 33
COc1ccc(C(=O)N2CCN(C3CCN(Cc4ccccc4)CC3)CC2)cc1OC	LDHA block -40
Cc1cc(C)cc(N=c2c([N+](=O)[O-])nn(-c3ccc(Cl)cc3)n2O)c1	D2 PAM-2 inconclusive
COc1ccc(-n2nc([N+](=O)[O-])c(=NCCc3ccc(OC)c(OC)c3)n2O)cc1	D2 ag-1 inconclusive, D2 PAM-2 137
COc1ccc(Br)cc1/C=C/C(=O)Nc1ccc(C)cc1	D2 antag 74
Cc1cc(C)cc(NC(=O)C2CC(=O)n3c(nc4ccccc43)N2)c1 (stereo not given)	none (no result: D2 ag-1, D2 antag, D2 ag-2, D2 PAM-1, D2 PAM-2)
CC1CCN(CCCCOc2ccccc2Br)CC1	D2 antag 90.7
Cc1ccc(-c2cc3ccccn3c2)cc1C	none (no result: D2 ag-1, D2 antag, D2 ag-2, D2 PAM-1, D2 PAM-2)
CNS(=O)(=O)c1cc(-c2n[nH]c(=O)c3ccccc23)ccc1C	none (no result: D2 ag-1, D2 antag, D2 ag-2, D2 PAM-1, D2 PAM-2)
COc1cccc(C(=O)c2ncc(C(F)(F)F)cc2Cl)c1	D2 PAM-1 36
CCOC(=O)c1ccc(Oc2c(C)oc3cc(OCC(=O)c4ccc(OC)cc4)ccc3c2=O)cc1	none (no result: D2 ag-1, D2 antag, D2 ag-2, D2 PAM-1, D2 PAM-2)
CCCCN(C)C(=O)Cn1cc(C#N)c2ccccc21	none (no result: D2 ag-1, D2 antag, D2 ag-2, D2 PAM-1, D2 PAM-2)
Cc1ccccc1CN1CCN(CCCc2ccccc2)C(CCO)C1 (stereo not given)	D2 antag 38.3
COc1ccccc1C1CCN(Cc2ccc(C)cc2)CC1	D2 antag 95
Cc1ccc(NC(=O)Nc2nnc(-c3ccccc3F)s2)cc1	none
COC1/C=C\OC2(C)Oc3c(C)c(O)c4c(c3C2=O)C2(C=C(NC(=O)/C(C)=C\C=C/C(C)C(O)C(C)C(O)C(C)C(OC(C)=O)C1C)C4=O)OCC(=O)O2 (stereo not given)	none (no result: D2 ag-1, D2 antag, D2 ag-2, D2 PAM-1, D2 PAM-2)
OCCC#Cc1ccc(CN2CCN(CCc3ccccc3)C(CCO)C2)cc1 (stereo not given)	none
Cc1ccccc1NC(=O)Nc1nnc(CC(=O)NCc2ccccc2)s1	D2 antag 31
Cc1sc(NC(=O)c2cc3ccccc3s2)c(C#N)c1C	none (no result: D2 ag-1, D2 antag, D2 ag-2, D2 PAM-1, D2 PAM-2)
Cc1cc(C(=O)NC2CCN(Cc3ccccc3)CC2)c2ccccc2n1	none (no result: D2 ag-1, D2 antag, D2 ag-2, D2 PAM-1, D2 PAM-2)
Cc1ccccc1NC(=O)c1ccc2c(c1)NC(=O)CS2	none (no result: D2 ag-1, D2 antag, D2 ag-2, D2 PAM-1, D2 PAM-2)
O=c1oc2cc(OCCN3CCN(CCO)CC3)ccc2cc1-c1ccccc1	none (no result: D2 ag-1, D2 antag, D2 ag-2, D2 PAM-1, D2 PAM-2)
O=C(Nc1cc(=O)[nH]c2nc(C(F)(F)F)nn12)c1ccc(Cl)cc1Cl	none (no result: D2 ag-1, D2 antag, D2 ag-2, D2 PAM-1, D2 PAM-2)
COc1ccccc1/C=C\C(=O)NCC(=O)N/N=C/c1cccc(OC)c1O	D2 antag 49
CCOc1ccc(OCCCCN2CCCC2)cc1	none
